In PubChem BioAssay AID1671192 (National Center for Advancing Translational Sciences (NCATS), 2021):
Results filed as inconclusive are left out. The source made the active and inactive calls. The call rests on the fitted dose curve; in most records, active means well fitted curve in the direction sought with a large enough effect; inconclusive means small, poorly fitted or top-dose-only effect, or another doubt; inactive means no such curve, though single readings can be large or run the other way.

These molecules were tested against Polyunsaturated fatty acid lipoxygenase ALOX15 (Homo sapiens) (UniProt P16050) (assay: Counterscreen qHTS for inhibitors of human arachidonate 12S-lipoxygenase (ALOX12): ALOX15 Assay). Details: purified ALOX15 enzyme activity; series mostly up to 110 µM.
Polyunsaturated fatty acid lipoxygenase ALOX15 (Homo sapiens), sequence (P16050 whole entry, looked up): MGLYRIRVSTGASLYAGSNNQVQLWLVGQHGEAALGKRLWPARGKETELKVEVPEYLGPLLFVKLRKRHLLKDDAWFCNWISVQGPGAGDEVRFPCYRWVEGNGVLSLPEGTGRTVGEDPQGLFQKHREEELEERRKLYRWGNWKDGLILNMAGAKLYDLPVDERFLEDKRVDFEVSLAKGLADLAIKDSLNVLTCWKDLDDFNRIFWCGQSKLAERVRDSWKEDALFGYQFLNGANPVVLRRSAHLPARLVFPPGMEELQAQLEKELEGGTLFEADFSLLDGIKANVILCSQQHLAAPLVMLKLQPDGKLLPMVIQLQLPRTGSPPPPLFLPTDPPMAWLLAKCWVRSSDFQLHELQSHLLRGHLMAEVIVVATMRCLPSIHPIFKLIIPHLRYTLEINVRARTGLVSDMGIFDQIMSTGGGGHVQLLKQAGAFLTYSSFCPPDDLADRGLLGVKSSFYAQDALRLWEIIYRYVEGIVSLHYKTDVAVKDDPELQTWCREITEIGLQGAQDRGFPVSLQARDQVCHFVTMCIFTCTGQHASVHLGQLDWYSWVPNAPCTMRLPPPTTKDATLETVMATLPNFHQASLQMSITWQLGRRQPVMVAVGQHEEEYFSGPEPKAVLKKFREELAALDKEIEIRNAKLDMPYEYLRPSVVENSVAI
Procedure, shortened: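 Xylenol orange–ferric complex formation, read as the 573 nm to 405 nm absorbance ratio, tracks product from 50 uM arachidonic acid turned over for 30 min at RT. Enzyme is 40 nM ALOX15, pH 7.5 HEPES buffer, compound-preincubated 15 min.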

Row | Compound | outcome
1 | CC1CCCCC1Nc1ncnc2c1CN(C1CCCNCC1)C(=O)CN2C (centres undefined) | inactive
2 | CCc1ccc(S(=O)(=O)c2nnn3c2nc(NCc2ccc(F)cc2)c2ccccc23)cc1 | inactive
3 | O=c1[nH]c(C2CCCN(Cc3cccc(-c4cccs4)c3)C2)nc2ccc(F)cc12 (centres undefined) | inactive
4 | CN1CC(=O)N(C2CCNCC2)Cc2c1ncnc2N1CCCC(O)C1 (centres undefined) | inactive
5 | O=C1NCc2ccccc2CC12CCN(Cc1ccc(-c3ccccc3)cc1)CC2 | inactive
6 | N#Cc1ccc(CN2CCn3c(nn(-c4cccc(Cl)c4)c3=O)C2)cc1 | inactive
7 | COc1ccc(C(=O)N2Cc3ccccc3CC23CCCN(C(=O)CCCN)C3)cc1 (centres undefined) | inactive
8 | COc1cccc(-c2ccc(CN)cc2)c1 | inactive
9 | C[C@H](C(=O)N1Cc2ccccc2CC2(CCN(C)C2)C1)c1ccccc1 (some centres undefined) | inactive
10 | CCc1nc2c(c(-c3ccc(OC)cc3)n1)CCN(Cc1cccc3ccccc13)CC2 | inactive
11 | CNCc1ccccc1OC(F)(F)F | inactive
12 | O=C(O)CCCC(=O)N1Cc2ccccc2CC2(CCCN2Cc2ccccc2)C1 (centres undefined) | inactive
13 | CCc1ccccc1CN1CCCC12Cc1ccccc1CNC2=O (centres undefined) | inactive
14 | COc1ccc(CC(=O)N2Cc3ccccc3CC3(CCCN(C)C3)C2)cc1 (centres undefined) | inactive
15 | COc1ccccc1CNc1ncnc2c1CN(C1CCCNCC1)C(=O)CN2C (centres undefined) | inactive
16 | CCN1CCCC12Cc1ccccc1CN(C(=O)c1ccccc1)C2 (centres undefined) | inactive
17 | CC(=O)N1Cc2ccccc2CC2(CCCCN2Cc2ccccn2)C1 (centres undefined) | inactive
18 | CCC(=O)N1Cc2ccccc2CC2(CCCN(CC3CCNC3)C2)C1 (centres undefined) | inactive
19 | CN1CC(=O)N(C2CCCNCC2)Cc2c1ncnc2N1CCCC(F)C1 (centres undefined) | inactive
